High-throughput results from PubChem BioAssay.
Compounds with a hit are over-represented: about 2.4% of the library has one in this group of screens.
Pol iota inh: qHTS for Inhibitors of Polymerase Iota. AID 588590, 2011. DNA polymerase iota (Homo sapiens), Q9UNA4. actives 1% (n = 390,000). Potency, µM (titrated, usually from 115 µM), hits mostly inhibitors. Pol iota fluorescent replication assay, 10 min
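Pol iota at 10 nM preincubated 15 min with compounds at room temperature; reaction started with fluorescent substrate, 50 nM final. Fluorescence read kinetically at 0 and 10 min; buffer-only wells as negative control.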
FEN1 inhibitor: qHTS Assay for the Inhibitors of Human Flap endonuclease 1 (FEN1); P39748; Recombinant FEN1 flap cleavage, fluorescence, 15 min; Potency, µM (top dose mostly 114 µM), usual class: inhibitors; actives 0.35% (n = 390,000); AID 588795, 2011; also: nearly all actives have a fitted effect of over 65% in size
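Enzyme 10 nM, 15 min RT preincubation with compound; start with substrate 50 nM final; reads at 0 and 15 min; qHTS titration, four-parameter Hill fit.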
Pol beta inh: qHTS Assay for Inhibitors of DNA Polymerase Beta; P06746; Pol beta primer extension/strand displacement, fluorescence kinetic; Potency, µM (titrated, usually from 114 µM), usual class: inhibitors; actives 1.3% (n = 340,000)
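Reaction started by 50 nM substrate onto compound-treated Pol beta (10 nM, 15 min preincubation, room temperature); plates read at 0 min and 10 min. Normalized concentration-effect data fitted by four-parameter Hill equation.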
WRN inhibitor: qHTS for Inhibitors of WRN Helicase | Bifunctional 3'-5' exonuclease/ATP-dependent helicase WRN (Homo sapiens), Q14191 | WRN helicase unwinding, fluorescent forked duplex, kinetic | Potency, µM (highest dose often 114 µM), most hits filed as inhibitors | actives 0.46% (n = 360,000); also: nearly all actives have a fitted effect of over 55% in size
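WRN at 20 nM final was preincubated with compound for 15 min at room temperature; reaction started with 100 nM forked duplex oligonucleotide carrying fluorophore and quencher plus 2 mM ATP (final). Unwinding followed kinetically by red fluorescence (ex 525/em 598 nm).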
Pol kappa inh: qHTS for Inhibitors of Polymerase Kappa | purified Pol kappa, fluorescent DNA synthesis assay, 10 min | actives 0.53% (n = 400,000) | AID 588579, 2011 | Potency, µM (top dose mostly 107 µM), hits mostly inhibitors
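Here, compound and 10 nM enzyme are combined for 15 min at room temperature; adding 50 nM substrate (final) starts DNA synthesis, tracked by fluorescence at 0 and 10 min against buffer-only wells.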
Pol eta inh: qHTS for Inhibitors of Polymerase Eta; DNA polymerase eta (Homo sapiens), Q9Y253; recombinant Pol eta, fluorescent DNA replication assay; Potency, µM (doses to about 114 µM), usual class: inhibitors; actives 1.2% (n = 390,000); AID 588591, 2011
Target sequence (Q9Y253 whole entry, looked up): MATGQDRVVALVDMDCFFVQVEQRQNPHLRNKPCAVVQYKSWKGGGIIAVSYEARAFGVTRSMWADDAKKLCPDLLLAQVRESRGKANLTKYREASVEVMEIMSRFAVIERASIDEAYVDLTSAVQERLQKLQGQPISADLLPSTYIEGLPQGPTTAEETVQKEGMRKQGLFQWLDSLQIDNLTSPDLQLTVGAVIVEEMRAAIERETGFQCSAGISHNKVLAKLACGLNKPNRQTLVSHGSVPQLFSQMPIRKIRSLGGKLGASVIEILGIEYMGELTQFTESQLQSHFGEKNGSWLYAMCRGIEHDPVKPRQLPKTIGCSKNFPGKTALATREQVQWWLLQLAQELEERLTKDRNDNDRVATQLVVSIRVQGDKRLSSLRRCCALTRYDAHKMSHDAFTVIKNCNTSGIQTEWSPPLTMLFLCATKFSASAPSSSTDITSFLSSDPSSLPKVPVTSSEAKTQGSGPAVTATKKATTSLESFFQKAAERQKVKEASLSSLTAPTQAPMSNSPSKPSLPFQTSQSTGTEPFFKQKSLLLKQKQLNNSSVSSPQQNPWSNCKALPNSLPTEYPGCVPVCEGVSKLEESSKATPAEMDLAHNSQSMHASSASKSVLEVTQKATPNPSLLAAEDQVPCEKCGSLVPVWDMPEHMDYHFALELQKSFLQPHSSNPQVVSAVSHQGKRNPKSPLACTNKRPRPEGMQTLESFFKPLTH
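Fluorescent replication assay: 50 nM final substrate added after a 15 min room-temperature compound preincubation with 10 nM enzyme. Signal taken at 0 min and again at 10 min.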
A number is an active result; [ ] = remark or other dose. Calls follow the shape of the dose curve; as a rule, active = well fitted curve in the direction sought with a large enough effect; inconclusive = small, poorly fitted or top-dose-only effect, or another doubt; inactive = no such curve, though single readings can be large; an effect the other way counts as inactive or inconclusive.

Screening Oc1cc(CNC2CCCCC2)c(O)cc1CNC1CCCCC1 returned Pol iota inh inconclusive, FEN1 inhibitor inactive, WRN inhibitor inactive, Pol kappa inh 79µM and Pol eta inh inconclusive.
O=C(NCCc1ccccc1)C1CC(=O)N(C2CCCCCC2)C1 (stereo unspecified) was read as Pol iota inh 79.4µM, FEN1 inhibitor inactive, Pol beta inh inactive, WRN inhibitor inactive, Pol kappa inh inactive and Pol eta inh inactive.
Screening COc1ccc(C2/C=C\CN(C(=O)CC(C)(C)C)C(C)C(=O)N2Cc2ccc(F)cc2)cc1 (stereo unspecified) returned Pol iota inh inactive, FEN1 inhibitor inactive and Pol kappa inh inactive.
`COc1cc(/C=N/NC(=O)CSc2ccccn2)ccc1O` gave Pol iota inh inactive, FEN1 inhibitor inactive, Pol beta inh inconclusive, WRN inhibitor inactive, Pol kappa inh inactive and Pol eta inh inactive.
For Cc1ccc(NC(=O)CSc2sc3c(O)cc(=O)[nH]c3c2C#N)c(F)c1 the results were Pol iota inh inconclusive, FEN1 inhibitor inactive, Pol beta inh inactive, WRN inhibitor inactive[11.6 µM], Pol kappa inh inactive and Pol eta inh 56.2µM.
For O=C(CSc1nc(NS(=O)(=O)c2ccccc2)cc(=O)[nH]1)Nc1ccc(Cl)cc1 the results were Pol iota inh 15.8µM, FEN1 inhibitor inactive, Pol beta inh 20µM, WRN inhibitor inconclusive, Pol kappa inh 44.7µM and Pol eta inh inactive.
COc1cccc(CCn2c(N)cc(=O)[nH]c2=S)c1OC was read as Pol iota inh inactive, FEN1 inhibitor inactive and Pol kappa inh inactive.
Screening CCCCCCCCCCCCCCOc1ccc(C(=O)O)o1 returned Pol kappa inh 11.9µM.
`O=[N+]([O-])c1ccc(S(=O)Cc2ccccc2)c([N+](=O)[O-])c1` (stereo unspecified) gave Pol iota inh inconclusive, FEN1 inhibitor inconclusive, WRN inhibitor 10µM, Pol kappa inh inactive and Pol eta inh inactive.
CCCCNC(=O)C(CC)Sc1nc2ccccc2c(=O)n1Cc1ccco1 (stereo unspecified) was read as Pol iota inh inactive, FEN1 inhibitor inactive, Pol beta inh inactive, Pol kappa inh inactive and Pol eta inh inactive.
For Cc1occc1C(=O)NCc1ccco1 the results were Pol iota inh inconclusive, FEN1 inhibitor inactive, Pol beta inh 31.6µM, WRN inhibitor inactive, Pol kappa inh inactive and Pol eta inh inconclusive.
Cc1[nH]n(-c2ccccc2)c(=O)c1C(C[N+](=O)[O-])c1ccccc1Cl (stereo unspecified) was read as Pol iota inh inactive, FEN1 inhibitor inactive, Pol beta inh inactive, WRN inhibitor inactive, Pol kappa inh inactive and Pol eta inh inactive.
For CN(C)c1ccc(/C=C/c2c3c(nc4ccccc24)CCCC3)cc1 the results were Pol iota inh inactive, FEN1 inhibitor inactive and Pol kappa inh inactive.
COc1cc2nc(N(C)C)nc(NC3CCN(C)CC3)c2cc1OC was read as Pol iota inh 25µM, FEN1 inhibitor 28µM and Pol kappa inh inconclusive.
O=C(NN=C1CCCC1)c1cc(O)cc(O)c1 was read as Pol iota inh 35µM, FEN1 inhibitor inactive, Pol beta inh 20µM, WRN inhibitor inactive, Pol kappa inh inconclusive and Pol eta inh 50µM.
Screening Cc1cc(C)c2oc(-c3cccc(NC(=O)COc4ccc(Cl)cc4C)c3C)nc2c1 returned Pol iota inh inactive, FEN1 inhibitor inactive and Pol kappa inh inactive.
Cc1ccc(C)c(N2CCN(S(=O)(=O)c3ccc4[nH]c(=O)ccc4c3)CC2)c1 was read as Pol iota inh inconclusive, FEN1 inhibitor inactive, Pol beta inh 28µM, WRN inhibitor inactive, Pol kappa inh inactive and Pol eta inh inconclusive.
CO[C@@]1(NC(=O)Cc2cccs2)C(=O)N2C(C(=O)O)=C(COC(N)=O)CS[C@@H]21 was read as Pol iota inh inconclusive, FEN1 inhibitor inactive, Pol beta inh 12.6µM, WRN inhibitor inactive, Pol kappa inh inconclusive and Pol eta inh inconclusive.
`O=c1c(-c2ccc(Cl)cc2)nc2cnc(N3CCNCC3)nc2n1-c1ccccc1` gave Pol kappa inh inactive.
Screening COc1ccc(NC(=O)c2ncn(-c3ccccc3)n2)cc1Cl returned Pol iota inh inactive, FEN1 inhibitor inactive, Pol beta inh inactive, Pol kappa inh inactive and Pol eta inh inactive.
For O=C(CSc1nnc(SCc2ccccc2Cl)s1)N/N=C/c1c[nH]c2ccccc12 the results were Pol iota inh inactive, FEN1 inhibitor inactive, Pol beta inh inactive, WRN inhibitor inactive, Pol kappa inh inactive and Pol eta inh inconclusive.
Screening COC(=O)C1=C(O)/C(=C\c2ccc(CNS(=O)(=O)c3ccccc3)o2)N=C1C returned Pol iota inh inconclusive, FEN1 inhibitor inactive, Pol beta inh inactive, WRN inhibitor inconclusive, Pol kappa inh 28µM and Pol eta inh inconclusive.
`Cc1nc(C)c(-c2ccc(SCC(=O)Nc3ccc(C)c(Cl)c3)nn2)s1` gave Pol iota inh inactive, FEN1 inhibitor inactive, Pol beta inh inactive, WRN inhibitor inactive, Pol kappa inh inactive and Pol eta inh inactive.
`CCCn1c(=O)c2ccccc2n2c(SCCNCCO)nnc12` gave Pol iota inh inactive, FEN1 inhibitor inactive, Pol beta inh 0.159µM, WRN inhibitor inactive, Pol kappa inh inactive and Pol eta inh inactive.
Screening COc1cc2sc3cc(NCc4ccc(C)o4)ccc3c(=O)c2cc1OC returned Pol iota inh 22.4µM, FEN1 inhibitor 31.6µM, WRN inhibitor inactive[11.6 µM], Pol kappa inh 79.4µM and Pol eta inh inactive.
Screening Cc1ccc(-c2nnn3c2nc(NCC(C)c2ccccc2)c2ccccc23)cc1 (stereo unspecified) returned Pol iota inh inactive, FEN1 inhibitor inactive, Pol beta inh inactive, Pol kappa inh inactive and Pol eta inh inactive.
`C[C@@H]1CC[C@]2(C(=O)O)CC[C@]3(C)C(=CCC4[C@@]5(C)C[C@@H](O)[C@H](O)[C@@](C)(CO)C5[C@H](O)C[C@]43C)C2[C@H]1C` (stereo partly specified) gave Pol kappa inh inactive.
Screening O=C(N/N=C/c1ccncc1)c1cc2c(ccc3ccccc32)o1 returned Pol iota inh inactive, FEN1 inhibitor inactive, Pol beta inh inactive, WRN inhibitor inactive, Pol kappa inh inactive and Pol eta inh inconclusive.
For CC(=O)N1N=C(c2ccc(C)cc2)OC1c1ccc(Br)cc1 (stereo unspecified) the results were Pol iota inh inactive, FEN1 inhibitor inactive, Pol beta inh inactive, WRN inhibitor inactive, Pol kappa inh inactive and Pol eta inh inactive.
For Cc1cc(/C=N/NC(=O)c2cccc(N(C)C)c2)c(C)n1-c1cc(C(=O)O)cc(C(=O)O)c1 the results were Pol iota inh 10µM, FEN1 inhibitor inconclusive, Pol beta inh 17.8µM, WRN inhibitor inconclusive, Pol kappa inh 31.6µM and Pol eta inh 20µM.
For COC(=O)C1=C(O)/C(=C\c2ccc(CNC(=O)C(=O)Nc3ccc(C)c(C)c3)o2)N=C1C the results were Pol iota inh inconclusive, FEN1 inhibitor inactive, Pol beta inh inconclusive, WRN inhibitor inactive[11.6 µM], Pol kappa inh inactive and Pol eta inh 22µM.
`CCNc1nc(NCC)n2c(SCC(=O)Nc3c(C)cccc3C)nnc2n1` gave Pol iota inh inactive, FEN1 inhibitor inactive, WRN inhibitor inactive, Pol kappa inh inactive and Pol eta inh inconclusive.
